High-throughput results as filed in PubChem.
GPR151 ag = activates the human receptor GPR151 | 650,000 compounds, 1% hits | PathHunter beta-arrestin GPR151 cells, luminescence | activation, % at 11.2 µM; in the data active = activation above about 4.9%;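 note: 0% = median of compound wells and 100% = cells with positive control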
MITF primary = inhibitors of human MITF | O75030 | AlphaScreen MITF homodimerization, bead proximity signal | inhibition, % at 2.6 µM | 650,000 compounds, 0.91% hits | AID 1259374; in the data active = inhibition above about 50%;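 note: 0% = vehicle wells with protein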
TEAD-YAP block = TEAD-YAP interaction inhibition | HEK-TIYL cells, TEAD-Gal4/YAP UAS-luciferase luminescence | inhibition, % at 9.12 µM | 640,000 compounds, 1.4% hits; in the data active = inhibition above about 32%;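 note: 0% = median of test compound wells and 100% = reference inhibitor wells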
FBW7 act = activators of human E3 ligase FBW7; AlphaScreen FBW7–phospho-cyclin E peptide binding, activator screen; Q969H0; normalized activity (activation), % at 26.1 µM; 650,000 compounds, 0.13% hits; in the data active = normalized activity above about 1.9%;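 note: purified mutant Fbw7 with reduced substrate affinity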
GPR151 conf act = confirmation of human GPR151 activators; shares compounds with GPR151 ag; GPR151 PathHunter beta-arrestin cells, luminescence, 90 min; % of EA-reagent control over plate median; activation, % at 11.2 µM; 6,700 tested, under 10 active;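 active = mean percent activation across replicates above the confirmation screen cutoff of 4.91%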
GPR119 counter = activates human GPR119 in a GPR151 counter-screen. 6,700 compounds, 0.3% hits. AID 1508611. activation, % at 11.2 µM. GPR119 PathHunter beta-arrestin cells, luminescence, 90 min; 0 = compound-well median, 100 = enzyme-acceptor control. shares compounds with GPR151 ag;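 active = mean percent activation in the counterscreen above 29.09%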;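 note: counterscreen on off-target GPR119 to flag nonselective hits from the GPR151 activator screen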
Target sequence (Q8TDV5 whole entry, looked up): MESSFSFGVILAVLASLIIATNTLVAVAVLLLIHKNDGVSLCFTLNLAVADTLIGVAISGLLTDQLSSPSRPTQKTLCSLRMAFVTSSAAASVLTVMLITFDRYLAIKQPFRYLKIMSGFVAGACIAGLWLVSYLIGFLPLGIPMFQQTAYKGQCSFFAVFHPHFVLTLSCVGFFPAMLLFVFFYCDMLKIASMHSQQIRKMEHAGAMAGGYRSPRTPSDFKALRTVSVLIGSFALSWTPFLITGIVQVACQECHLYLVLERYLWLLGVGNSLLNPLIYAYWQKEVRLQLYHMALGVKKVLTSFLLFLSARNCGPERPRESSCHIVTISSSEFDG
Active calls of the source: *. Most compounds without a hit are left out; they make up all but 3.4% or so of the library.

`CCn1nc(C)c(CN2CCC3(CC2)CC3C(=O)NCc2ccccc2)c1C` (stereo unspecified) gave GPR151 ag 5.4*, MITF primary -2.6, TEAD-YAP block 7.8, FBW7 act 0.1, GPR151 conf act 0.3 and GPR119 counter 0.1.
For CC(Oc1ccc(Cl)cc1Cl)C(=O)NNC(=O)c1ccc(F)cc1 (stereo unspecified) the results were GPR151 ag -0.3, MITF primary 1.1, TEAD-YAP block 8.3 and FBW7 act 0.0.
Cc1ccsc1/C=C(\C#N)C(=O)NCc1cccnc1 was read as GPR151 ag 12.4*, MITF primary -6.1, TEAD-YAP block 2.1, FBW7 act 0.1, GPR151 conf act 0.5 and GPR119 counter -2.3.
Cc1cc(C)n(C(=O)c2ccccc2[N+](=O)[O-])n1 was read as GPR151 ag -0.4, MITF primary 16.5, TEAD-YAP block -13.4 and FBW7 act 0.8.
`O=C(CCNc1cccc([N+](=O)[O-])c1)c1ccccc1` gave GPR151 ag 0.3, MITF primary -7.2, TEAD-YAP block -6.2 and FBW7 act 0.1.
For Cn1c(SCC(N)=O)nnc1-c1cnccn1 the results were GPR151 ag 0.8, MITF primary 8.0, TEAD-YAP block -4.3 and FBW7 act -0.2.
Screening O=C(CN1CCN(C(=O)c2ccccc2)CC1)Nc1ccc(Br)cn1 returned GPR151 ag 5.6*, MITF primary 13.2, TEAD-YAP block -3.1, FBW7 act 0.2, GPR151 conf act -0.1 and GPR119 counter -2.1.
O=C(Nc1cccc(C(=O)O)c1)/C(=C\c1cccc([N+](=O)[O-])c1)NC(=O)c1ccc(Br)cc1 was read as GPR151 ag 0.7, MITF primary 3.4, TEAD-YAP block -2.4 and FBW7 act 0.1.
For O=C(CSc1nc(=O)n(CCO)c2c1CCCC2)N1CCc2ccccc21 the results were GPR151 ag -1.1, MITF primary 2.7, TEAD-YAP block -1.9 and FBW7 act 0.2.
CC(O)CNCC(O)COc1cc(Cl)ccc1Cl (stereo unspecified) was read as GPR151 ag 0.1, MITF primary -8.3, TEAD-YAP block -3.4 and FBW7 act -0.1.
Screening O=C(NCc1ccccc1)c1cccc(-c2cccs2)c1 returned GPR151 ag -1.1, MITF primary 28.7, TEAD-YAP block 4.5 and FBW7 act -0.2.
For Cc1ccc(C)c(NC(=O)CN2CCC(c3nc4ccccc4[nH]3)CC2)c1 the results were GPR151 ag 6.0*, MITF primary -7.2, TEAD-YAP block -11.6, FBW7 act 0.0, GPR151 conf act 0.9 and GPR119 counter 3.4.
O=c1oc2ccc3ccccc3c2cc1-c1cn2c(n1)sc1cc(Cl)ccc12 was read as GPR151 ag 0.8, MITF primary 1.3, TEAD-YAP block 6.1 and FBW7 act -0.1.
Screening Cc1c(CNCc2ccco2)c(C(=O)O)c(C)n1Cc1ccc(Cl)cc1 returned GPR151 ag -1.0, MITF primary 15.7, TEAD-YAP block 5.1 and FBW7 act 0.0.
Screening COc1cccc(NS(=O)(=O)c2cc(C(=O)N3CCN(c4ccccc4)CC3)ccc2NCc2ccccc2Cl)c1 returned GPR151 ag 0.3, MITF primary -1.8, TEAD-YAP block -14.9 and FBW7 act 0.0.
For O=S(=O)(NCC(c1cccnc1)N1CCN(c2ccc(F)cc2)CC1)c1ccc(Cl)cc1 (stereo unspecified) the results were GPR151 ag -0.4, MITF primary -2.2, TEAD-YAP block 4.9 and FBW7 act 0.0.
COc1ccc(-c2nnc3n2N=C(c2cccc(OC)c2)CS3)cc1 was read as GPR151 ag -0.8, MITF primary -10.6, TEAD-YAP block 4.4 and FBW7 act -0.1.
For O=C(NCCCNc1ccc([N+](=O)[O-])cc1)c1ccc(F)cc1 the results were GPR151 ag 5.7*, MITF primary -16.1, TEAD-YAP block 8.3, FBW7 act 0.0, GPR151 conf act -1.1 and GPR119 counter -4.8.
Screening O=C(Cn1cc2c(n1)CCCC2)NCCCN1CCN(C2CCCCC2)CC1 returned GPR151 ag 5.0*, MITF primary 13.5, TEAD-YAP block 6.2, FBW7 act 0.2, GPR151 conf act 0.7 and GPR119 counter 10.8.
For Cc1cc(-c2ccc(Cl)cc2)n2ncnc2n1 the results were GPR151 ag -0.1, MITF primary 7.3, TEAD-YAP block -6.1 and FBW7 act 0.1.
For Cc1nnc2ccc(SCC(=O)N3CCN(Cc4ccc5c(c4)OCO5)CC3)nn12 the results were GPR151 ag 5.7*, MITF primary 16.5, TEAD-YAP block -6.5, FBW7 act 0.2, GPR151 conf act 1.0 and GPR119 counter 5.1.
Screening CCOc1cc(/C=N/NS(C)(=O)=O)ccc1O returned GPR151 ag 9.0*, MITF primary 10.7, TEAD-YAP block 15.3, FBW7 act 0.0, GPR151 conf act 0.3 and GPR119 counter -6.3.
CCN1CCN(S(=O)(=O)c2ccc(OC)c(I)c2)CC1 was read as GPR151 ag 11.4*, MITF primary 5.0, TEAD-YAP block 5.8, FBW7 act 0.0, GPR151 conf act -0.2 and GPR119 counter -6.4.
`O=C(Nc1ccc(S(=O)(=O)N2CCCCC2c2cccnc2)cc1)c1ccc(Cl)cc1Cl` (stereo unspecified) gave GPR151 ag 1.9, MITF primary 2.8, TEAD-YAP block 8.5 and FBW7 act -0.2.
`Cc1ccccc1CNC(=O)C(=O)NCc1ccc2c(c1)OCO2` gave GPR151 ag 5.4*, MITF primary 2.5, TEAD-YAP block 6.9, FBW7 act -0.1, GPR151 conf act -0.3 and GPR119 counter 5.9.
For CCNC(=O)c1ccc2c(c1)S(=O)(=O)c1ccccc1C2=O the results were GPR151 ag 0.4, MITF primary 4.5, TEAD-YAP block -3.6 and FBW7 act 0.0.
COc1cccc(Nc2nnc(-c3cc4ccc(O)cc4oc3=O)s2)c1 was read as GPR151 ag 5.8*, MITF primary 2.6, TEAD-YAP block -2.9, FBW7 act 0.0, GPR151 conf act -1.3 and GPR119 counter -14.9.
CCOc1ccc(S(=O)(=O)Nc2cccc(-c3ccc4nncn4n3)c2)cc1 was read as GPR151 ag 9.8*, MITF primary 14.0, TEAD-YAP block 39.4*, FBW7 act 0.1, GPR151 conf act 1.1 and GPR119 counter 11.3.
`COc1ccc(S(=O)(=O)N2CCN(Cc3ccccc3C(F)(F)F)CC2)cc1` gave GPR151 ag -1.5, MITF primary -5.1, TEAD-YAP block 2.9 and FBW7 act -0.3.
O=C(Nc1ccc(-c2nc3ccc(-c4nc5ccccc5o4)cc3[nH]2)cc1)C1CCCCC1 was read as GPR151 ag 4.9*, MITF primary 16.5, TEAD-YAP block -4.7, FBW7 act 0.1, GPR151 conf act 0.9 and GPR119 counter 16.2.
